The source of these data is PubChem BioAssay (Tox21).

Results filed as inconclusive are left out. More than one record can exist for a structure, and the calls need not agree. Calls of active or inactive are those of the source. Unless noted, the call rests on the fitted dose curve.

A short description of assay [1]: Nuclear factor erythroid 2-related factor 2/antioxidant responsive element (Nrf2/ARE) small molecule agonists: qHTS cell viability counter screen in human keratinocytes (AID 1919968; active means well fitted curve in the direction sought with a large enough effect in the repeat runs; an effect the other way counts as inactive or inconclusive; further: nearly all actives have a fitted effect of over 55% in size). The essentials: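 KeratinoSens cells (HaCaT keratinocytes stably carrying an ARE-luciferase reporter) were seeded at 1,500 cells/well and rested 5 h at 37 C/5% CO2. They were then exposed to compounds in DMSO for 23 h. Viability was read by CellTiter-Fluor fluorescence after 1 h.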

Assay [2] is described as follows: Nuclear factor erythroid 2-related factor 2/antioxidant responsive element (Nrf2/ARE) small molecule agonists: luciferase reporter gene qHTS assay in human keratinocytes (AID 1919969). Further: nearly all actives have a fitted effect of over 35% in size. Further: potency means the concentration at half of the fitted maximal effect. On the technique in general: Reporter assays use an easily measured gene product as a stand-in for the process of interest.
In assay [3] the target is Gonadotropin-releasing hormone receptor (Homo sapiens) (UniProt P30968). Kind of assay: Human gonadotropin-releasing hormone receptor (GnRHR) small molecule agonists, calcium flux assay in GnRHR-HEK293 cells (AID 1920063). Further: nearly all actives have a fitted effect of over 35% in size. The essentials:
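HEK293 cells stably expressing human GnRHR were plated 18 h at 37 °C, loaded with calcium dye 1 h at 37 °C, then given compound in agonist mode; fluorescence (Ex/Em 480/540) read kinetically for 3 min at 1 s intervals.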
(Calcium assays in cells follow changes in intracellular calcium, usually with a dye or a luminescent sensor.)

The target in assay [4] is KiSS-1 receptor (Homo sapiens) (UniProt Q969F8). Description: Human kisspeptin (KISS1R) small molecule agonists, calcium flux assay in KISS1R-HEK293 cells (AID 1920064; active means well fitted curve in the direction sought with a large enough effect in the repeat runs; an effect the other way counts as inactive or inconclusive). The method in brief: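 HEK293 cells stably expressing human KISS1R were plated 18 h at 37 °C, loaded with calcium dye for 1 h at 37 °C, then given compound by pin tool. Fluorescence (Ex/Em 480/540) was read kinetically for 3 min.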
Sequence of KiSS-1 receptor (Homo sapiens) (Q969F8 whole entry, looked up): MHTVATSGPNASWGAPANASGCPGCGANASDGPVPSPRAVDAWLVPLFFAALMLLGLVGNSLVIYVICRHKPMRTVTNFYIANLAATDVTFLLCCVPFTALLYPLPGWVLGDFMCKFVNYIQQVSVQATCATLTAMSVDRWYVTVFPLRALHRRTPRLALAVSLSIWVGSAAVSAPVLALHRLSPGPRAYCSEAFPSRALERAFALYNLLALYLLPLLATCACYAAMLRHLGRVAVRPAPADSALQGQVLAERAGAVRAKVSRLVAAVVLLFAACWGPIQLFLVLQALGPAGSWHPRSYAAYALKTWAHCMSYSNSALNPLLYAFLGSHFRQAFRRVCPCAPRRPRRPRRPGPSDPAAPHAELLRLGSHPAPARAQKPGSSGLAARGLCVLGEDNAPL

A short description of assay [5]: G protein-coupled receptor (GPCR) small molecule agonists, calcium flux assay: HEK293 wild type cell line counter screen (AID 1920065). The method in brief:
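Cells were plated and cultured 18 h at 37 C/5% CO2, then loaded with calcium dye for 1 h at 37 C. Compounds in DMSO were pin-transferred in agonist mode, and fluorescence (Ex/Em 480/540) was read kinetically for 3 min at 1 s intervals.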

Assay [6] can be described thus: p53 small molecule agonists, cell-based qHTS assay with human liver microsomes (AID 1963577).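 Further: p53 response element beta-lactamase reporter cells with liver microsomes plus NADPH.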 The method in brief: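 Steps: plate p53RE-bla cells, incubate 5 h at 37 C; add compound in DMSO; add microsomes (0.5 mg/mL final) and NADPH (0.5 mg/mL final); incubate 16 h at 37 C; add LiveBLAzer, 2 h RT; read fluorescence.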
In general terms: In qHTS, concentration-response curves come from the screen itself.

The nature of assay [7]: p53 small molecule agonists, cell-based qHTS assay with rat liver microsomes (AID 1963578). The essentials:
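Metabolic activation is supplied by rat liver microsomes with NADPH (each 0.5 mg/mL final). p53RE-bla cells incubate with compound 16 h at 37 C; reporter activity is measured by LiveBLAzer fluorescence.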

Assay [8] is described as follows: p53 small molecule agonists, cell-based qHTS assay with human liver microsomes: qHTS cell viability counter screen (AID 1963579). Further: nearly all actives have a fitted effect of over 45% in size. The method in brief:
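After the 460/530 nm beta-lactamase read, CellTiter-Glo was added to the same wells and luminescence measured after 30 min at room temperature, giving viability of p53RE-bla cells treated 16 h with compounds plus microsomes and NADPH.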

A short description of assay [9]: p53 small molecule agonists, cell-based qHTS assay with rat liver microsomes: qHTS cell viability counter screen (AID 1963580). Further: nearly all actives have a fitted effect of over 45% in size. The essentials: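 p53RE-bla HCT-116 cells (4,000/well) rested 5 h at 37 C, then given Tox21 compounds in DMSO with rat liver microsomes (0.5 mg/mL final) plus NADPH (0.5 mg/mL final) for 16 h at 37 C. Viability read by CellTiter-Glo luminescence after 30 min at room temperature.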

A short description of assay [10]: p53 small molecule agonists, cell-based qHTS assay: qHTS cell viability counter screen (AID 1963581). Further: nearly all actives have a fitted effect of over 45% in size. The method in brief: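 p53RE-bla HCT-116 cells were exposed to compounds for 16 h at 37 C; after the beta-lactamase FRET read in the same wells, CellTiter-Glo was added and luminescence (intracellular ATP) read after 30 min at room temperature.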
The nature of assay [11]: p53 small molecule agonists, cell-based qHTS assay (AID 1963582; active means well fitted activation curve with a large enough effect in the signal ratio in the repeat runs, not every such curve was filed as active; the % refers to the signal ratio). The essentials: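 p53RE-bla beta-lactamase reporter cells rested 5 h at 37 C/5% CO2, then received compounds in DMSO by pin transfer and were incubated 16 h at 37 C. LiveBLAzer B/G FRET substrate was loaded for 2 h at room temperature before fluorescence reading.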
In assay [12] the target is 5-hydroxytryptamine receptor 2A (Homo sapiens) (UniProt P28223). Description: 5-hydroxytryptamine receptor 2A (HTR2A) small molecule antagonists, cell-based qHTS assay (AID 1963586). Further: nearly all actives have a fitted effect of over 45% in size. The essentials: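 Antagonist-mode intracellular calcium assay: DOI (4 nM) added after 5 min compound pre-incubation at room temperature to dye-loaded HTR2A-CHO cells. Fluorescence followed for 3 min, sampled every second.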
Sequence of 5-hydroxytryptamine receptor 2A (Homo sapiens) (P28223 whole entry, looked up): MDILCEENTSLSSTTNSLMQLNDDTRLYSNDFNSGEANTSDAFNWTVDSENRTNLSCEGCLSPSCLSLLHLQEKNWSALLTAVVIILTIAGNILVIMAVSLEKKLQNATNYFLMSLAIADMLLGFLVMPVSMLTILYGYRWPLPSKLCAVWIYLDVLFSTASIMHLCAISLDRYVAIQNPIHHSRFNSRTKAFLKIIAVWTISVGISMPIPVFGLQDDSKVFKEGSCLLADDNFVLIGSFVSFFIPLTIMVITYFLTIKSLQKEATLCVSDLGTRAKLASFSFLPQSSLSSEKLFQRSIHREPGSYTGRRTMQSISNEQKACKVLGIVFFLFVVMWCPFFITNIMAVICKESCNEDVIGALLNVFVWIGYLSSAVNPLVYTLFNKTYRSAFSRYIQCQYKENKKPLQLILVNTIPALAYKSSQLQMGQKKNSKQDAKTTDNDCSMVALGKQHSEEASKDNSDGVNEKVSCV

The target is the same in assay [13]. Kind of assay: 5-hydroxytryptamine receptor 2A (HTR2A) small molecule agonists, cell-based qHTS assay (AID 1963587). Further: nearly all actives have a fitted effect of over 30% in size. The essentials:
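HTR2A-CHO cells, plated 18 h at 37 C/5% CO2, dye-loaded 1 h at 37 C; compounds in DMSO added by pin tool (agonist mode). Intracellular calcium flux read as kinetic fluorescence on FDSS over 2 min at 1 s intervals.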

In assay [14] the target is Muscarinic acetylcholine receptor M1 (Homo sapiens) (UniProt P11229). Kind of assay: Cholinergic receptor muscarinic 1 (CHRM1) small molecule antagonists, cell-based qHTS assay (AID 1963588). Further: nearly all actives have a fitted effect of over 40% in size. Further: potency means the concentration at half of the fitted maximal effect. The method in brief:
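CHRM1-CHO calcium-flux assay, antagonist mode. Cells were seeded 18 h, dye-loaded 1 h at 37 C and given compound for 5 min at RT, then acetylcholine was added at 50nM. FDSS fluorescence was read 3 min; 15 concentrations, three runs.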

Assay [15] has the same target. Description: Cholinergic receptor muscarinic 1 (CHRM1) small molecule agonists, cell-based qHTS assay (AID 1963589). Further: nearly all actives have a fitted effect of over 35% in size. The essentials: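 CHO cells stably expressing human CHRM1, seeded 18 h at 37 C/5% CO2, dye-loaded 1 h at 37 C, then given compound in agonist mode; intracellular calcium fluorescence read kinetically at 1 s intervals. Fifteen concentrations, three independent runs.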

The nature of assay [16]: cAMP Responsive Elements (CRE) small molecule agonists, cell-based qHTS assay (AID 1963590). The method in brief:
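CRE-bla HEK 293T cells in DMEM with 10% dialyzed FBS, NEAA, pyruvate and 25 mM HEPES were plated 18 h at 37 C/5% CO2, then exposed to compounds in DMSO for 3 h before LiveBLAzer B/G FRET substrate addition.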

Assay [17] is described as follows: cAMP Responsive Elements (CRE) small molecule antagonists, cell-based qHTS assay (AID 1963591; active means well fitted inhibition curve with a large enough effect in the signal ratio in the repeat runs, not every such curve was filed as active; the % refers to the signal ratio). The essentials:
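CRE-bla HEK293T cells were plated 18 h at 37 °C/5% CO2, pinned with compound in DMSO, then stimulated with NKH477 at 0.25 uM final for 3 h. LiveBLAzer B/G FRET substrate was added and plates incubated 2 h at room temperature.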

The target of assay [18] is Beta-2 adrenergic receptor (Homo sapiens) (UniProt P07550). Kind of assay: Adrenergic beta2 receptor (ADRB2) small molecule antagonists, cell-based qHTS assay (AID 1963592). Further: series mostly up to about 92 µM; nearly all actives have a fitted effect of over 50% in size. The method in brief: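 Cells (CHO, stable ADRB2 overexpression) incubated 18-20hr at 37C; compounds added from DMSO; agonist mix (1nM isoproterenol, 100uM IBMX, 25uM Ro-20-1724) added; 0.5hr RT; d2-cAMP and anti-cAMP-cryptate added; 1hr RT; 665/615 nm read.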
Sequence of Beta-2 adrenergic receptor (Homo sapiens) (P07550 whole entry, looked up): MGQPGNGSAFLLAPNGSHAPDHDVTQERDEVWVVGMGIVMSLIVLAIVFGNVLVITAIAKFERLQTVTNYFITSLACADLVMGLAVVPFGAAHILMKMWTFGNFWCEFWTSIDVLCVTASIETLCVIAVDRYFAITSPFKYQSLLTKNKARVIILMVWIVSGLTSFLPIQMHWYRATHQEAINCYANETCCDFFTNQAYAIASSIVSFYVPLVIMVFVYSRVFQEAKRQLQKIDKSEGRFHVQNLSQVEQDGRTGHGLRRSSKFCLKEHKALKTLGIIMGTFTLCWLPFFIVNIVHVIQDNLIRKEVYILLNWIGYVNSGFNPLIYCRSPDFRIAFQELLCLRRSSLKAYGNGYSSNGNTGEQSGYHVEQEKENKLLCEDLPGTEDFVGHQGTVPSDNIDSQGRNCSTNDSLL

Assay [19] concerns the target D(2) dopamine receptor (Homo sapiens) (UniProt P14416). Description: Dopamine D2 receptor (DRD2) small molecule agonists, cell-based qHTS assay (AID 1963594). Further: nearly all actives have a fitted effect of over 35% in size. The essentials:
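HEK293 cells stably expressing DRD2 were cultured 24 h at 37 C, then given Ro20-1724 (0.1 mM final) and compounds for 10 min at room temperature. NKH477 (200nM) was then added for 30 min. cAMP was read by HTRF.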

Assay [20] shares this target. Kind of assay: Dopamine D2 receptor (DRD2) small molecule antagonists, cell-based qHTS assay (AID 1963595; active means well fitted inhibition curve with a large enough effect in the signal ratio in the repeat runs, with a control signal flat; the % refers to the signal ratio). The method in brief: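 HTRF cAMP read-out at 665 and 620 nm emission (340 nm excitation). Antagonist mode: compounds were tested against 12 nM quinpirole in DRD2-HEK293 cells, with 200 nM NKH477 raising cAMP and 0.1 mM Ro20-1724 blocking its breakdown.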

Sequence of D(2) dopamine receptor (Homo sapiens) (P14416 whole entry, looked up): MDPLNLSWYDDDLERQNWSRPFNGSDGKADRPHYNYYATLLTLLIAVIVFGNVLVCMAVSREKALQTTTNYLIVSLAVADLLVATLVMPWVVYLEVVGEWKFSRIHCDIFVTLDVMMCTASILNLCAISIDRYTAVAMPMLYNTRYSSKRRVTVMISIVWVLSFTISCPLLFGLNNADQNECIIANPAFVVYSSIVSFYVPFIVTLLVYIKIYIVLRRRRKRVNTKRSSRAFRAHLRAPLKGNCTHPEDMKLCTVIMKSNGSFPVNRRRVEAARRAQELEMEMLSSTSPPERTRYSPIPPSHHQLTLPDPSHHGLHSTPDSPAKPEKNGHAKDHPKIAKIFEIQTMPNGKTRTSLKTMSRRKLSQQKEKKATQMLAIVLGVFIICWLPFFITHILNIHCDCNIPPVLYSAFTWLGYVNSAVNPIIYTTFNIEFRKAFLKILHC
Sequence of Muscarinic acetylcholine receptor M1 (Homo sapiens) (P11229 whole entry, looked up): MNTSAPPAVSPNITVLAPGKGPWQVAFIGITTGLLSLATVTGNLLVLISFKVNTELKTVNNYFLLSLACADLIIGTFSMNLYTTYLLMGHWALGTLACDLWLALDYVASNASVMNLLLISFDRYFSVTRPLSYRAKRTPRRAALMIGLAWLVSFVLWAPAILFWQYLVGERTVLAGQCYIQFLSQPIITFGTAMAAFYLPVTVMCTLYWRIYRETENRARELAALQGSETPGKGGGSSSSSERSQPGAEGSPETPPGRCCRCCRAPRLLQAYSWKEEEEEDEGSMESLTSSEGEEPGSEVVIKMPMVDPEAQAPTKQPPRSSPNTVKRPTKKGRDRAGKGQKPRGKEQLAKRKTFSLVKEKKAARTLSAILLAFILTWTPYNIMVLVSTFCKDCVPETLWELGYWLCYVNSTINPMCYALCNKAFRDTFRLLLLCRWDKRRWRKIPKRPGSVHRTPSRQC
Sequence of Gonadotropin-releasing hormone receptor (Homo sapiens) (P30968 whole entry, looked up): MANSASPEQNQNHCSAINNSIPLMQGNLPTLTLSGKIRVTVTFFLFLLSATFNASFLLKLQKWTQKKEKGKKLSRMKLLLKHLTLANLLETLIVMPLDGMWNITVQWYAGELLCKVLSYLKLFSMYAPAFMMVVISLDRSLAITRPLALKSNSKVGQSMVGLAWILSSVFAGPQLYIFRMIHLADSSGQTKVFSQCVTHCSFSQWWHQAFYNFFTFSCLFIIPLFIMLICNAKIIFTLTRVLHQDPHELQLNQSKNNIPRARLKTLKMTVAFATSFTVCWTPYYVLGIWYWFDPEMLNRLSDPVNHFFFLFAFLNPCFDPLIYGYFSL

Consider `Cc1cccc([N+](=O)[O-])c1`, for which the Potency result in [1], in assay [2], in assay [3], in [4], in assay [5] and in assay [6] was “inactive” each time. Also, the Potency entry in assay [7], in assay [8], in assay [9], in assay [10], in assay [11] and in [12] was “inactive” throughout. In addition, the Potency result in [13], in assay [14], in assay [15], in assay [16], in assay [17] and in assay [18] was “inactive” throughout. The Potency result in assay [19] and in [20] was “inactive” in each case.
For `NC(=O)c1cc([N+](=O)[O-])cc([N+](=O)[O-])c1`, the Potency entry in assay [1], in assay [2], in assay [3], in [4], in assay [5] and in assay [6] was “inactive” throughout. Also, the Potency result in [7], in assay [8], in assay [9], in assay [10], in assay [11] and in assay [12] was “inactive” in each case. In addition, the Potency result in [13], in assay [15], in [16], in assay [17], in [18] and in assay [19] was “inactive” in each case. Moreover, in assay [20], the Potency result is “inactive”. For the same compound, the Potency in [14] was 460 nM (active).
For `ClCc1ccccn1`, the Potency result in [1], in assay [2], in assay [3], in [4], in assay [5] and in assay [6] was “inactive” each time. Also, the Potency entry in assay [7], in [8], in assay [9], in assay [10], in assay [11] and in assay [12] was “inactive” throughout. Besides, the Potency result in assay [13], in [14], in assay [15], in [16], in [17] and in assay [18] was “inactive” throughout. Besides, the Potency entry in assay [19] and in [20] was “inactive” in each case.
Take `COC(C)(C)CCCC(C)C/C=C/C(C)=C/C(=O)OC(C)C` (stereo not drawn): the Potency result in assay [1], in assay [3], in assay [4], in assay [5], in [6] and in assay [7] was “inactive” in each case. Besides, the Potency result in assay [8], in assay [9], in assay [10], in [11], in [12] and in assay [13] was “inactive” throughout. Besides, the Potency entry in [15], in [16], in [17], in [18] and in assay [19] was “inactive” in each case. In addition, the Potency was 47.8 µM (active) in assay [2]; 3.3 nM (active) and inactive in assay [14].
As to `CCCC1CCCCN1` (stereo not drawn), the Potency result in assay [1], in assay [2], in [3], in assay [4], in assay [5] and in [6] was “inactive” throughout. The Potency entry in assay [7], in [8], in assay [9], in assay [10], in assay [11] and in [12] was “inactive” in each case. The Potency entry in assay [13], in [14], in assay [15], in assay [16], in assay [17] and in assay [18] was “inactive” throughout. Further, the Potency result in assay [19] was “inactive”.
For the compound `O=P(O)(Oc1ccccc1)Oc1ccccc1`, the Potency entry in [1], in assay [2], in [3], in assay [4], in [5] and in assay [6] was “inactive” each time. Moreover, the Potency entry in assay [7], in [8], in [9], in assay [10], in [11] and in assay [12] was “inactive” throughout. The Potency result in [13], in assay [14], in assay [15], in [16], in [17] and in assay [18] was “inactive” each time. For the same compound, the Potency entry in [19] and in assay [20] was “inactive” in each case.
As for `CCN(CC)C1CCCCC1`, the Potency entry in assay [1], in [2], in assay [3], in [4], in assay [5] and in assay [6] was “inactive” in each case. Moreover, the Potency entry in assay [7], in [8], in [9], in [10], in assay [11] and in [12] was “inactive” in each case. The Potency result in assay [13], in [14], in [15], in [16], in assay [17] and in [18] was “inactive” throughout. For the same compound, the Potency entry in [19] and in assay [20] was “inactive” throughout.
